# Target: Histone H4 (UniProt P62805)
# Assay: cross-link between two proteins; cross-linking mass spectrometry
substance,measurement,value
"ADP/ATP translocase 3, P12236",listed as a hit,yes

# Source: article PMC9174471
